Measurements from the supplement of paper PMC9262897, “Low-cost anti-mycobacterial drug discovery using engineered E. coli” (Nature Communications, 2022).
Where a name gives a salt, the structure may show the parent alone. ± gives the standard deviation of the averaged measurements.

Experiments:
Experiment in all cases: growth (OD600 after 10 h); higher = more growth (less inhibition)
[1] = system: E. coli TESEC Alr+ wild-type control; conditions: compound 0.1 mM; raw OD600 reference: median of DMSO wells 0.241, cell-free background 0.041
Experimental: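 TESEC Mtb Alr E. coli, or the Alr+ wild-type control, in 384-well plates with Prestwick library compounds at 0.1 mM and 1% DMSO, across arabinose induction levels of 1E3 to 1E7 nM. Growth is read as OD600 after 10 h at 37 °C in triplicate biological replicates.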

E. coli TESEC Mtb Asd = conditions: compound 0.1 mM
Experimental: (§1)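 TESEC E. coli strains in which the native enzyme is deleted and replaced by arabinose-inducible Mtb Asd, DapB, CysH or TrpD, each grown in its selective medium. Strains were screened against the Prestwick library at 0.1 mM and 1% DMSO in 384-well format at low and high arabinose induction. Growth is read as OD600 after 10 h in triplicate.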

E. coli TESEC Mtb DapB = conditions: compound 0.1 mM
Experimental: as §1

[2] = system: E. coli TESEC Alr+ wild-type control; conditions: compound 0.1 mM; raw OD600 reference: median of DMSO wells 0.49, cell-free background 0.052
Experimental: (§2)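 TESEC Mtb Alr E. coli (ΔaraC ΔtolC ΔentC Δalr ΔdadX, arabinose-inducible Mtb Alr) or the Alr+ wild-type control strain, grown in defined M9-fructose medium without D-alanine in 96-well plates with Prestwick library compounds at 0.1 mM and 1% DMSO. Low Alr induction is 0.1 µM arabinose and high induction is 10 mM arabinose.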

E. coli TESEC Mtb Alr = conditions: compound 0.1 mM
Experimental: as §2

[3] = arabinose induction (level): High, raw OD600 reference: median of DMSO wells 0.331, cell-free background 0.041
[4] = arabinose induction (level): Low, raw OD600 reference: median of DMSO wells 0.417, cell-free background 0.041
[5] = arabinose induction (level): High, raw OD600 reference: median of DMSO wells […], cell-free background 0.041
[6] = arabinose induction (level): Low, raw OD600 reference: median of DMSO wells 0.227, cell-free background 0.041
[7] = arabinose 100 nM, raw OD600 reference: median of DMSO wells 0.413, cell-free background 0.052
[8] = arabinose 10000000 nM, raw OD600 reference: median of DMSO wells […], cell-free background 0.052

Structure (SMILES)	growth [1]	growth (E. coli TESEC Mtb Asd; [3])	growth (E. coli TESEC Mtb Asd; [4])	growth (E. coli TESEC Mtb DapB; [5])	growth (E. coli TESEC Mtb DapB; [6])	growth [2]	growth (E. coli TESEC Mtb Alr; [7])	growth (E. coli TESEC Mtb Alr; [8])
CC[C@]12CCCN3CCc4c(n(c5ccccc45)C(=O)C1)[C@@H]32 [Eburnamonine (-)]	0.182 ± 0.0061	0.119 ± 0.0043	0.27 ± 0.095	0.176 ± 0.0063	0.176 ± 0.012	0.544 ± 0.059	0.393 ± 0.012	0.277 ± 0.015
CCCCc1cc2ccccc2c(OCCN(C)C)n1 [Dimethisoquin hydrochloride]	0.177 ± 0.0065	0.154 ± 0.0042	0.171 ± 0.015	0.167 ± 0.014	0.184 ± 0.012	0.444 ± 0.022	0.3984 ± 0.0029	0.308 ± 0.011
OCC(O)CN1CCN(c2ccccc2)CC1 (racemic) [Dropropizine (R,S)]	0.241 ± 0.0033	0.364 ± 0.032	0.424 ± 0.03	0.2 ± 0.025	0.248 ± 0.026	0.431 ± 0.04	0.404 ± 0.014	0.361 ± 0.022
CO[C@@H]1[C@@H](OC(N)=O)[C@@H](O)[C@H](Oc2ccc3c(O)c(NC(=O)c4ccc(O)c(CC=C(C)C)c4)c(=O)oc3c2C)OC1(C)C [Novobiocin sodium salt]	0.0431 ± 0.00086	0.0533 ± 0.0015	0.0535 ± 0.0063	0.05077 ± 0.0005	0.0501 ± 0.00055	0.0556 ± 0.0007	0.0617 ± 0.0036	0.052 ± 0.0006
Clc1ccc(CCC(Cn2ccnc2)Sc2c(Cl)cccc2Cl)cc1 (stereo not given) [Butoconazole nitrate]	0.0548 ± 0.0082	0.0629 ± 0.00052	0.0669 ± 0.0063	0.0705 ± 0.0052	0.0712 ± 0.0093	0.0876 ± 0.003	0.1 ± 0.057	0.115 ± 0.013
OCCN1C[C@H](O)[C@@H](O)[C@H](O)[C@H]1CO [Miglitol]	0.243 ± 0.0029	0.358 ± 0.084	0.42 ± 0.084	0.207 ± 0.031	0.223 ± 0.029	0.583 ± 0.098	0.406 ± 0.011	0.324 ± 0.051
CCOC(=O)C1=C(C)NC(C)=C(C(=O)OC)C1c1cccc(Cl)c1Cl (stereo not given) [Felodipine]	0.0763 ± 0.012	0.0579 ± 0.0044	0.0538 ± 0.002	0.07363 ± 0.0005	0.0792 ± 0.032	0.0917 ± 0.0035	0.3 ± 0.099	0.0862 ± 0.0057
Nc1ccc(S(=O)(=O)Nc2ncccn2)cc1 [Sulfadiazine]	0.257 ± 0.0066	0.374 ± 0.043	0.414 ± 0.0071	0.184 ± 0.015	0.187 ± 0.023	0.464 ± 0.054	0.411 ± 0.011	0.312 ± 0.066
O=C(Nc1cccc2c(=O)cc(-c3nnn[nH]3)oc12)c1ccc(OCCCCc2ccccc2)cc1 [Pranlukast]	0.23 ± 0.0033	0.236 ± 0.0051	0.238 ± 0.014	0.158 ± 0.014	0.195 ± 0.015	0.46 ± 0.0055	0.424 ± 0.0063	0.308 ± 0.013
CN1C(C(=O)Nc2ccccn2)=C(O)c2sccc2S1(=O)=O [Tenoxicam]	0.195 ± 0.0081	0.281 ± 0.11	0.223 ± 0.01	0.185 ± 0.0085	0.18 ± 0.0088	0.493 ± 0.051	0.375 ± 0.05	0.277 ± 0.01
